# Assay outcomes from PubChem BioAssay.
# Most compounds without a hit are left out; they make up all but 10% or so of the library.
# NPR1 antag: blocks ANP-stimulated signaling of human Npr1 receptor; AID 1347048; P16066; HEK293 hNpr1 GloSensor cGMP, ANP-stimulated luminescence; 76,000 compounds, 1.6% hits; Potency, µM (series often up to 46.3 µM), for inactives: at the highest dose activity change, negative = inhibition, most hits filed as inhibitors; calls by dose curve; further: on the % scale 0 is the no-effect control and ±100 the full control effect; nearly all actives have a fitted effect of over 60% in size
#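 Compound pre-incubated 30 min at room temperature on GloSensor-loaded HEK293 cells stably carrying hNpr1 and the pGS-40F cGMP biosensor. Stimulation uses hNppA at 0.1 nM final; luminescence is taken at baseline and 20 min post-agonist.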
# HEK293 tox: cytotoxic compounds in HEK 293 cells; Potency, µM (highest dose often 115 µM), for inactives: at the highest dose activity change, negative = cytotoxicity, hits mostly inhibitors; HEK 293 viability, ATP luminescence (CellTiter-Glo), 48-72 h; 94,000 compounds, 6.6% hits; further: on the % scale 0 is the no-effect control and ±100 the full control effect; nearly all actives have a fitted effect of over 60% in size
#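 HEK 293 cells seeded at 250 cells/well were exposed to compound for 48 or 72 hr at 37 degree Celsius. Viability taken as ATP content by CellTiter-Glo luminescence.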
# FLuc inh-1: inhibitors of firefly (Photinus pyralis) luciferase. 76,000 compounds, 2.5% hits. P08659. Potency, µM (top dose mostly 115 µM), most hits filed as inhibitors. purified P. pyralis luciferase, luminescence, biochemical; further: on the % scale 0 is the no-effect control and ±100 the full control effect; nearly all actives have a fitted effect of over 65% in size
# Target sequence (P08659 whole entry, looked up): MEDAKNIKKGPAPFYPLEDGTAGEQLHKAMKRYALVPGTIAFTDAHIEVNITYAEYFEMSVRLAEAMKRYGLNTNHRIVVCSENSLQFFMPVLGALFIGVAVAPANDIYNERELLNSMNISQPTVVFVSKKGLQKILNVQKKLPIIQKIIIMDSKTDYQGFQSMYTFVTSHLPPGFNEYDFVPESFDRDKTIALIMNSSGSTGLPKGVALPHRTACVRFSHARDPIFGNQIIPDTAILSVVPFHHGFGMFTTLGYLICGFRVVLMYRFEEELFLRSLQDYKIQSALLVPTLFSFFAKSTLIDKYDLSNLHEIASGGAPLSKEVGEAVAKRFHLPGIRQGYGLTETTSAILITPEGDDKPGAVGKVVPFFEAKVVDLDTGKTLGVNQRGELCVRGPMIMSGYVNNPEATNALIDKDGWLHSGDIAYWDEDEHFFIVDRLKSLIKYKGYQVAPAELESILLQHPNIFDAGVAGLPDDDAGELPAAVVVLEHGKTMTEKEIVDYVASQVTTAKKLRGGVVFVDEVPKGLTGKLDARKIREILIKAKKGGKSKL
#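 Purified 10nM P. pyralis luciferase with 10uM D-luciferin and 10uM ATP in 50mM Tris acetate pH 7.5, 10mM Mg acetate, 0.01% Tween-20, 0.05% BSA. qHTS titration; luminescence read by CCD imager.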
# GPT2 inh: GPT2 alanine aminotransferase inhibition; Q8TD30; Recombinant GPT2, coupled pyruvate oxidase/HRP Amplex Red fluorescence; Potency, µM (titrated, usually from 57.7 µM), inactives show at the top dose activity change, negative = inhibition, actives largely listed as inhibitors; 100,000 compounds, 0.25% hits; further: on the % scale 0 is the no-effect control and ±100 the full control effect; nearly all actives have a fitted effect of over 60% in size
#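 Recombinant GPT2 (10ng/uL) with 250uM a-KG and 2mM L-alanine, 30 min at room temperature, in HEPES pH 7.5 buffer. Pyruvate detected by pyruvate oxidase/HRP/Amplex Red fluorescence after 30 min in the dark; AOA (50uM) as positive control.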
# 3T3 cytotox: cytotoxic compounds in NIH 3T3 cells; NIH 3T3 viability, CellTiter-Glo ATP luminescence, 48-72 h; Potency, µM (highest dose often 96.7 µM), for inactives: at the top dose activity change, negative = cytotoxicity, usual class: inhibitors; 94,000 compounds, 4.3% hits; AID 1345082; further: on the % scale 0 is the no-effect control and ±100 the full control effect; nearly all actives have a fitted effect of over 55% in size
#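 Viability of NIH 3T3 cells after 48 or 72 hr compound treatment at 37 °C was assessed by CellTiter-Glo, with luminescence imaged following a 10 min room-temperature step.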
# FLuc SDR -ATP: binders stabilizing firefly luciferase, without ATP. Purified FLuc-C-HiBiT, Nano-Glo HiBiT luminescence, no ATP. Potency, µM (top dose mostly 32.7 µM), inactives show at the top dose activation (signal gain), hits mostly activators. 1,300 compounds, 7.8% hits. shares compounds with FLuc inh-1; further: nearly all actives have a fitted effect of over 55% in size
# FLuc SDR ATP: firefly luciferase binding stabilization, ATP added. shares compounds with FLuc inh-1. purified FLuc-C-HiBiT + ATP, HiBiT complementation luminescence. 1,300 compounds, 8.7% hits. Potency, µM (series often up to 32.7 µM), for the others: top-dose activation (gain of signal), actives largely listed as activators. AID 1963319;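 further: signal reports ligand binding via conformational change of the enzyme rather than luciferase catalysis; % of control where 0% means no effect; nearly all actives have a fitted effect of over 55% in size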
# FLuc inh-2: blocks firefly luciferase enzymatic activity; shares compounds with FLuc inh-1; purified FLuc-C-HiBiT enzyme, luciferin luminescence; Potency, µM (top dose mostly 32.7 µM), for the others: at the highest dose activity change, negative = inhibition, most hits filed as inhibitors; 1,300 compounds, 42% hits; AID 1963320; further: on the % scale 0 is the no-effect control and ±100 the full control effect; nearly all actives have a fitted effect of over 70% in size
# Active calls of the source: *; i = inactive; u = inconclusive; x = no result shown; [ ] = another dose, or the depositor's remark. Unless noted, the call rests on the fitted dose curve; in most records, active means well fitted curve in the direction sought with a large enough effect; inconclusive means small, poorly fitted or top-dose-only effect, or another doubt; inactive means no such curve, though single readings can be large; an effect the other way counts as inactive or inconclusive. Potency means the concentration at half of the fitted maximal effect.
SMILES,NPR1 antag,HEK293 tox,FLuc inh-1,GPT2 inh,3T3 cytotox,FLuc SDR -ATP,FLuc SDR ATP,FLuc inh-2
CN(c1ccccc1)c1ccc2ncn(C3CC3)c(=O)c2n1,15.8µM*,u,1.26µM*,-4.7%[88.5 µM],u,18µM*,7.15µM*,5.68µM*
O=C(c1ccc(Cl)cc1)N1CCC2(C1)C(=O)N(c1ccccc1)c1ccccc12 (stereo not given),x,u,x,-3.0%,u,x,x,x
O=C(O)CCn1ncc2cc(OCc3ccc(-c4cccc(CO)c4)cc3)ccc21,-4.5%[70.6 µM],-6.5%[172 µM],20µM*,u,u,-0.2%[49.3 µM],0.6%[49.3 µM],u
CC(=O)N1CCc2cc(S(=O)(=O)CCC(=O)N3CCCC(Cc4nncn4CC4CC4)C3)ccc21 (stereo not given),1.9%,-23.0%,i,3.6%,-3.9%,x,x,x
COCc1nc(-c2ccc(OC3CCN(C(=O)c4sc(C)nc4C)C3)cc2)no1 (stereo not given),-14.7%,u,i,-8.9%,-20.2%,x,x,x
O=C(NCCc1ccccc1)C1CCN(Cc2ccccc2-c2cccnc2)CC1,x,u,x,-8.5%,-24.1%,x,x,x
COc1ccccc1-c1noc(-c2ccc(N3CCN(C)CC3)c([N+](=O)[O-])c2)n1,x,x,x,x,x,u,u,4.95µM*
Cc1cc(=O)n(CC(=O)Nc2ccc(C)c(C)c2)c(N(C)Cc2ccccc2)n1,u,u,i,0.3%,u,x,x,x
Cc1ccc(C)c(N2CCN(C(=O)C3CCN(c4nc(-c5ccc(C(C)C)cc5)no4)CC3)CC2)c1,x,x,x,x,x,21.9%,u,u
COc1ccc(CN2CC3(COCC2=O)CN(c2ccc(C(F)(F)F)cn2)C3)cc1F,-4.0%[70.6 µM],u,i,-8.9%[88.5 µM],u,x,x,x
CN(C)C(=O)[C@@H]1CN(Cc2c(F)cccc2Cl)C[C@H]1CO,-2.6%,i,i,4.5%,i,x,x,x
COCCN1Cc2nc(Nc3ccccc3F)ccc2OCC1=O,1.6%[70.6 µM],u,i,-5.3%[88.5 µM],-16.3%[138 µM],x,x,x
O=C(NCCNC(=O)c1ccccn1)c1ccc(-c2cncnc2)cc1,x,3.5%[172 µM],x,x,-8.1%[138 µM],x,x,x
O=C1NC(C(=O)Nc2ccc3c(c2)OCCO3)Cn2cccc21 (stereo not given),1.5%,-5.9%,u,1.8%,i,x,x,x
CCCNC(=O)C1C(c2cccc(NC(=O)c3ccc(C)cc3)c2)OC(=O)N1Cc1ccc(C)cc1 (stereo not given),u,u,8.91µM*,-1.6%,u,16.3%,4.42µM*,4.42µM*
Cn1nc(C(=O)N2CCC3(CC2)CC(OCC2CC2)CCO3)c2ccccc21 (stereo not given),3.2%,u,i,i,-22.3%,x,x,x
CC1(NC(=O)C2CC2)CN(Cc2nc(-c3cccc(F)c3)cs2)C1,25.1µM*,u,2.82µM*,0.1%[88.5 µM],-19.8%[138 µM],u,18.9%[49.3 µM],u
Cc1cc(C)cc(-c2ccc(CN3CCCC3C(=O)NCc3cccs3)cc2)c1 (stereo not given),x,u,x,-1.3%,u,x,x,x
Cc1cc(-c2cc3c(cn2)N(C)CCN(C)C3)ccn1,0.7%[70.6 µM],u,i,0.9%[88.5 µM],u,x,x,x
N#Cc1cnc2c(Cl)cc(NCc3cn(CCN4CCCCCC4)nn3)cc2c1Nc1ccc(F)c(Cl)c1,x,x,x,i,x,x,x,x
COc1ccc(-c2ccccc2C(=O)N2CCC(NC(=O)Cc3ccccc3)CC2)nn1,x,-3.8%,x,x,-11.0%,x,x,x
O=C(NCc1cccc(Cl)c1)C1CCc2nnc(C3CCN([S+](=O)([O-])c4ccccc4Cl)CC3)n21 (stereo not given),x,u,x,i,u,x,x,x
COc1ccc(CNC(=O)C2CCCN2Cc2ccc(-c3cncnc3)cc2)cc1 (stereo not given),x,u,x,-8.6%,-27.0%,x,x,x
O=C(Cc1ccc(F)cc1)NC1CCN(Cc2cccc(-c3ccc(F)c(F)c3)c2)CC1,x,-0.3%,x,-5.0%,-26.1%,x,x,x
